This is part of a sample that, as a whole, favours compounds with a hit. Of some 83,000 tested, about 20% had one in any assay.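 Cell lines were cultured in 96-well plates, exposed to a single compound concentration, and assessed for percent growth 48 hours later.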 A number with no mark means an inactive call. Activity calls are given as the source filed them. How the source made its calls: active means growth percent below 10; inactive means the rest.
Experiments:
Assay in all cases: NCI-60 one-dose screen, 48 h (100 = growth as untreated, 0 = no growth, -100 = all killed)
Conditions in all cases: 10 µM
786-0 renal = test system: 786-0 renal
MALME-3M melanoma = test system: MALME-3M melanoma
MDA-MB-231 breast = test system: MDA-MB-231 breast
SF-268 CNS = test system: SF-268 CNS
SF-295 CNS = test system: SF-295 CNS
UACC-257 melanoma = test system: UACC-257 melanoma
UACC-62 melanoma = test system: UACC-62 melanoma
SK-MEL-28 melanoma = test system: SK-MEL-28 melanoma
SK-MEL-2 melanoma = test system: SK-MEL-2 melanoma
EKVX NSCLC = test system: EKVX NSCLC
SN12C renal = test system: SN12C renal
UO-31 renal = test system: UO-31 renal
TK-10 renal = test system: TK-10 renal
CAKI-1 renal = test system: CAKI-1 renal
A498 renal = test system: A498 renal
OVCAR-8 ovarian = test system: OVCAR-8 ovarian
OVCAR-5 ovarian = test system: OVCAR-5 ovarian
IGROV1 ovarian = test system: IGROV1 ovarian
OVCAR-3 ovarian = test system: OVCAR-3 ovarian
HS 578T breast = test system: HS 578T breast

Structure (SMILES)	growth (786-0 renal)	growth (MALME-3M melanoma)	growth (MDA-MB-231 breast)	growth (SF-268 CNS)	growth (SF-295 CNS)	growth (UACC-257 melanoma)	growth (UACC-62 melanoma)	growth (SK-MEL-28 melanoma)	growth (SK-MEL-2 melanoma)	growth (EKVX NSCLC)	growth (SN12C renal)	growth (UO-31 renal)	growth (TK-10 renal)	growth (CAKI-1 renal)	growth (A498 renal)	growth (OVCAR-8 ovarian)	growth (OVCAR-5 ovarian)	growth (IGROV1 ovarian)	growth (OVCAR-3 ovarian)	growth (HS 578T breast)
COc1cc(Nc2nc(O)c(/C=C3\C=Nc4ccccc43)s2)cc(OC)c1OC	-73.1% (active)	-30.1% (active)	-40.7% (active)	-38.2% (active)	-73.4% (active)	4.51% (active)	-65.9% (active)	-34.5% (active)	-70.6% (active)	-41.8% (active)	-88% (active)	-48.9% (active)	-35% (active)	-69.3% (active)	-76.1% (active)	-49.8% (active)	-52.5% (active)	-40.2% (active)	-77% (active)	-20.2% (active)
O=C(CC(=O)Nc1ccc(Oc2ncnc3scc(Nc4n[nH]c(=S)s4)c23)cc1)Nc1ccc(Br)cc1	109%	105%	101%	98.7%	112%	104%	82.2%	110%	98.8%	101%	106%	85.1%	146%	88.8%	121%	102%	106%	106%	105%	96.7%
CC1(C)CC(=O)C2=C(C1)N(Cc1ccc(C(=O)O)cc1)C1=C(C(=O)CC(C)(C)C1)C2c1ccc(Cl)cc1	95.5%	105%	106%	106%	99.4%	101%	89.9%	119%	97.6%	97.5%	103%	81.6%	92.2%	90.5%	95.8%	105%	106%	107%	112%	105%
O=C(CN1CCN(c2ncnc3c2cnn3-c2ccccc2)CC1)Nc1ccc(Br)cc1	-61.7% (active)	-54.4% (active)	66.7%	58.8%	83%	58.7%	45.1%	72%	29.9%	46.9%	39.1%	-77% (active)	121%	-57% (active)	90.9%	64.7%	78.2%	58.1%	60.6%	70.7%
CC1[C@H]2[C@H](C[C@H]3[C@@H]4CC=C5c6sc(Nc7cccc(Cl)n7)nc6CC[C@]5(C)[C@H]4CC[C@@]32C)O[C@]12CC[C@@H](C)CO2 (stereo not given in full)	105%	117%	82.4%	86.9%	109%	82%	54.5%	100%	76.9%	83.8%	94.5%	85.4%	171%	84.8%	92.6%	74.2%	113%	99.2%	93.7%	106%
Cc1ccc2c(c1)C(=O)/C(=C/c1ccc([N+](=O)[O-])cc1)S2	101%	97.8%	98.1%	96.4%	98.2%	101%	73.2%	109%	101%	91.6%	93.4%	58.2%	135%	61.9%	114%	105%	82.9%	63.8%	103%	86%
CCOC(=O)c1ccc(NC(=O)CSC(CC(=O)c2sc(Nc3ccccn3)nc2C)c2ccccc2F)cc1 (stereo not given)	-12.5% (active)	34.2%	10.5%	-0.243% (active)	0.23% (active)	39%	11.8%	33.3%	-31.2% (active)	20.2%	-14.8% (active)	-2.98% (active)	28.7%	2.96% (active)	-1.49% (active)	-0.285% (active)	-6.86% (active)	14%	6.5% (active)	8.86% (active)

Source: PubChem BioAssay (NCI)
